# Assay outcomes as filed in PubChem.
# TIM10 inh – growth inhibitors of TIM10 yeast strain. 1.4% of 330,000 active. S. cerevisiae TIM10 strain growth, BacTiter-Glo luminescence, 24 h. inhibition, % at 10 µM. AID 463195;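 active means inhibition of 40% or more at the single tested concentration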;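 further: wild-type TIM10 isogenic control strain grown at permissive 25 °C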
# PfHsp90 set2 – reduces growth (ATP signal) of yeast expressing P. falciparum Hsp90; inhibition, % at 9.4 µM; S. cerevisiae expressing PfHsp90, BacTiter-Glo ATP, 48 h; yeast lacking PDR1 and PDR3 efflux regulators; 0.32% of 310,000 active;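 active means every replicate shows inhibition above about 80%, whatever the replicate mean, limit read from the data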;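 further: 0% = DMSO neutral controls and 100% = 20 µM radicicol positive controls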
# tim23-1 inh – growth inhibitors of tim23-1 mutant yeast; S. cerevisiae tim23-1 growth, BacTiter-Glo luminescence, 24 h; 1.3% of 330,000 active; inhibition, % at 20 µM;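 active means growth inhibition of the mutant yeast at or above 50%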;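 further: temperature-sensitive mutant grown at 25 °C; plate controls were DMSO-treated mutant yeast for no effect and medium wells lacking yeast for full effect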
# NLRP3 yeast inh – blocks the NALP3 inflammasome reconstituted in yeast. Yeast reconstituted NLRP3/ASC/caspase-1, beta-gal luminescence, 24 h. 0.39% of 330,000 active. inhibition, % at 10 µM;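 active means inhibition of 50% or more; inactive means inhibition below 50%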;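 further: plate controls were induced DMSO wells for no effect and uninduced yeast grown without galactose for full effect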
# tim10-1 inh – growth inhibitors of tim10-1 mutant yeast. S. cerevisiae tim10-1 ts strain growth, BacTiter-Glo, 24 h. inhibition, % at 20 µM. 2.2% of 330,000 active;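 active means inhibition of at least 40%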;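 further: mutant grown at 25 °C; 0% = DMSO wells with yeast and 100% = wells holding no yeast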
# tim10-1 conf – tim10-1 yeast growth inhibition, confirmed; shares compounds with tim10-1 inh; S. cerevisiae tim10-1 ts strain growth, BacTiter-Glo, 24 h; inhibition, % at 20 µM; 56% of 7,400 active;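 active means inhibition of yeast growth at or above a set limit in either of two repeat tests at 20 µM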;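 further: tim10-1 mutant grown at permissive 25 °C to find synthetic lethal compounds; 0% = DMSO yeast wells and 100% = medium wells without yeast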
# TIM10 conf – confirmation of TIM10 yeast growth inhibitors | 63% of 4,600 active | S. cerevisiae tim10 strain growth, BacTiter-Glo luminescence, 24 h | shares compounds with TIM10 inh | inhibition, % at 10 µM;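 active means inhibition of yeast growth at or above a set limit in either of two replicates at 10 µM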;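 further: this counterscreen used the strain with wild-type TIM10; 0% = yeast with DMSO and 100% = medium wells lacking yeast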
# tim23-1 conf – tim23-1 yeast growth inhibition, confirmed; inhibition, % at 20 µM; AID 463218; S. cerevisiae tim23-1 growth, BacTiter-Glo luminescence, 24 h; 83% of 4,400 active; shares compounds with tim23-1 inh;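 active means inhibition above about 39% in either of two replicate wells at 20 µM, limit read from the data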;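 further: temperature-sensitive tim23-1 mutant grown at 25 °C; 0% = DMSO wells with yeast and 100% = medium wells without yeast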
# The depositor's hits bear a star; . = no result given; + = active, no number. Shown are actives, neighbours in structure and some others; about 3.7% of the full set was active somewhere.
SMILES,TIM10 inh,PfHsp90 set2,tim23-1 inh,NLRP3 yeast inh,tim10-1 inh,tim10-1 conf,TIM10 conf,tim23-1 conf
O=C(NCC1CCCO1)C(Cc1ccccc1)N1C(=O)C2C3C=CC(C4CC34)C2C1=O (stereo unspecified),17,-8,25,-2,21,.,.,.
OC(Cn1cncn1)c1ccc(Cl)cc1 (stereo unspecified),1,-14,-5,-13,17,.,.,.
CC1(N(O)/C=C2\C=CC=CC2=O)CCCCC1=O (stereo unspecified),-11,-8,9,-5,-10,.,.,.
CC(C)C[C@@H](CN=[N+]=[N-])N1CCN(C)CCC1=O,-4,34,1,13,2,.,.,.
O=C(O)c1cc(NC(=O)c2ccccc2F)cc(NC(=O)c2ccccc2F)c1,5,1,12,3,-1,.,.,.
COc1ccc(-c2n[nH]c(C)c2-c2cc(OC)ccc2O)cc1,2,-13,7,-9,18,.,.,.
S=C(N/N=C/c1cccs1)NC1CC2CCC1C2 (stereo unspecified),50*,5,72*,23,48*,46*,60*,58*
COC(=O)c1ccccc1NC(=S)NC(=O)c1ccccc1C,70*,.,59*,5,71*,65*,69*,-24
CC(C)N=c1scc(-c2ccco2)n1/N=C/c1ccc(O)c(O)c1,34,9,54*,37,47*,19,.,60*
O=C(Nc1ccc(Br)c(C(F)(F)F)c1)c1ccccc1,68*,-14,73*,-1,58*,50*,3,78*
CC(C)NC(=O)N(C)C[C@H]1Oc2c(NC(=O)Nc3ccccc3)cccc2C(=O)N([C@H](C)CO)C[C@@H]1C,-6,-14,12,11,6,.,.,.
COc1ccc2[nH]c(C(=O)Nc3ccc(F)cc3Br)cc2c1,2,-26,-5,-1,9,.,.,.
O=C(Nc1nnc(C2CC2)o1)c1ccc(S(=O)(=O)N2CCc3ccccc3C2)cc1,17,-21,-18,-4,28,.,.,.
COc1ccc(/C=N/NC(=O)c2nn(C)cc2Br)cc1CSCc1ccco1,26,-11,52*,18,44*,20,.,47*
COc1ccc(-c2nc(-c3cccs3)c(-c3cccs3)[nH]2)cc1O,26,.,74*,-39,52*,34*,.,71*
O=C(/C=C/c1ccc(F)cc1)c1cc(Br)ccc1O,53*,1,50*,-22,45*,71*,70*,22
O=C(/C=C\c1cccs1)c1c(O)ccc2ccc(=O)oc12,75*,-25,78*,47,75*,81*,75*,69*
COc1ccc(Nc2cc(C)c3cc([N+](=O)[O-])ccc3n2)cc1,37,-1,51*,32,53*,53*,.,67*
CC1=C(C#N)c2nc(N)c(C#N)c(C)c2/C1=C\c1ccc(-c2ccccc2C(=O)O)o1,.,-22,.,.,.,.,.,.
Cc1ccc(C)c(N2CCN(C(=O)C(Cc3ccccc3)n3cccc3)CC2)c1 (stereo unspecified),15,0,35,7,27,.,.,.
O=C1c2ccccc2C(=O)c2c([N+](=O)[O-])ccc(O)c21,35,-13,59*,10,59*,38*,.,69*
O=C(O/N=C(\c1ccccc1)c1ccncc1)c1ccccc1F,30,6,51*,10,50*,37*,.,61*
Cc1cccc(/C(N)=N/OC(=O)Cc2cccc3ccccc23)c1,76*,-3,54*,20,62*,69*,79*,60*
COc1ccc(C2C3C=CCC(c4cccc(-c5ccc(C)cc5)c4)C3C(=O)N2Cc2ccccc2)cc1Cl (stereo unspecified),56*,-5,53*,9,46*,40*,22,54*
Cc1[nH]nc2c1C(c1cc(Br)cs1)C(C#N)=C(N)O2 (stereo unspecified),30,-27,61*,19,53*,35*,.,45*
CN1CCN(C(=O)c2ccc(CS(=O)Cc3ccc(Cl)cc3)o2)CC1 (stereo unspecified),-5,-5,11,-3,7,.,.,.
